From PubChem BioAssay (NCI)
Values joined by “and” are separate entries in the source; they are usually repeats but may differ in a detail not shown here. Equal values may be shown once. The panel holds about 83,000 compounds, 20% with a hit somewhere; the sample as a whole holds those more often.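 Assay: single dose, 48 h. Readout: percent growth (0 = no net growth; negative = cell death). Active: <10.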 Unmarked numbers belong to inactive results. Active and inactive are the calls of the source.

Test system: HL-60(TB) leukemia
Assay: NCI-60 one-dose screen, 48 h (100 = growth as untreated, 0 = no growth, -100 = all killed)
Details: 10 µM unless noted

SMILES	growth
c1ccc(Nc2ccc(Nc3nc(-c4ccccc4)nc4ccccc34)cc2)cc1	87.1%
CCC(C)C1(C2CCCC2)NC(=O)NC1=O (stereo not given)	63.4% and 98.2%
O=C(N/N=C/c1cccc2ccccc12)C1CC1	71.3% and 95.7%
O=Cc1ccccc1C(=O)O	111%
O=C1C(=O)N(CCCCn2cc(CO)nn2)c2ccccc21	91.9%
CN(C)C(=S)SC(=S)N(C)C	103% and 93.8%
COc1cc2cc(Oc3ccc(NC(=O)Nc4cccc(C(F)(F)F)c4)cc3)c(C)nc2cc1OCCN1CCOCC1	66.9%
CC(=O)N1N=C(c2ccc(C(F)(F)F)c(F)c2)CC1c1[nH]c(C)c(C(=O)NCC(F)(F)F)c1C (stereo not given)	111%
CCN1C[C@@H](C)n2c(c(O)c3c(=O)n(Cc4ccc(F)c(Cl)c4)nc(C(=O)NC)c32)C1=O	36.7%
O=C(CSc1nc2sc3c(c2c(=O)n1-c1ccccc1)CCCCC3)N/N=C/c1ccc(F)cc1	110%
CC(=O)O[C@H]1CC[C@]2(C)C3=C(C(=O)C[C@H]2C1(C)C)[C@]1(C)CC[C@H]([C@H](C)CCC(=O)O)[C@@]1(C)CC3=O	108%
CC(C)N(Cc1ccc(CN(C(=O)CCl)C(C)C)cc1)C(=O)CCl	-46% (active)
CCN(CC)CCOc1ccc(NC(=O)C(C(C)C)N2C(=O)/C(=C/c3ccc(Br)cc3)SC2=S)cc1 (stereo not given)	27.6%
CCOc1ccccc1/C=N/N1CCCCCC1	99.1%
COc1c(B(O)O)cccc1-c1nc2ccc3[nH]ncc3c2c2c1CCC2	61.6%
CN(C)c1ccc(-c2c(C#N)c(N)nn2C(=O)c2ccc(NC(=O)c3ccccn3)cc2)cc1	96.5%
Cn1cc(-c2csc(-c3cn(CCNC(=O)OC(C)(C)C)c4ccccc34)n2)c2cccnc21	45.9%
CN1CCN(C2=Nc3ccccc3Oc3ccc(Cl)cc32)CC1	91.8%
CCCCCCCCCCCCc1ccc([N+](CC)(CC)CC)cc1	-10.9% (active)
CCC(=O)OCc1ccc(OC)cc1	97%

SMILES	growth
COc1ccc2sc3c(NCCCN(C)C)nc4ccccc4c3c(=O)c2c1	38.7%
COCCN(C(=O)c1ccc(F)cc1F)c1c(N)n(Cc2ccccc2)c(=O)[nH]c1=O	132%
N#C/C(=C/c1cc([N+](=O)[O-])ccc1Cl)C(N)=O	91.7%
Cc1cc(=O)oc2c1ccc1oc(C#N)c(C)c12	107%
COc1ccc2c(c1)CCCC21C(=O)Nc2ccccc21 (stereo not given)	88%
NC(=O)c1cc(Cl)ccc1NC(=O)c1ccccc1-c1ccccc1	1.29% (active)
Cc1cc(C(=O)O)c(C)cc1C(=O)O	113%
C[C@@H](C(=O)NCCCC#Cc1cnc(Nc2ccc(C#N)cc2)nc1NC1CC1)N(C)C(=O)/C=C/CN(C)C	42.6%
COc1cc(-c2nc(SCCC(C)C)nc(Nc3ccccc3Cl)c2C#N)cc(OC)c1OC	101%
FC(F)(F)c1ccc(-c2cn3nc(-c4c[nH]c5ccc(Br)cc45)sc3n2)cc1	96.9%
COc1cc(OC)c2c(c1)c1nc3cc(C)c(C)cc3nc1n2CCN(C)C	103%
CN(C)CCC(=O)c1ccc(Cl)cc1	113% and 110%
CC(C)c1ccc(COCc2cc(CN3CCCC3)c(O)c3ncccc23)cc1	-20.3% (active)
CC(=O)c1cccc(NS(=O)(=O)c2ccc(C)cc2)c1	70.9%
O=C1C(Cl)=C(Oc2ccccc2)C(=O)c2ccccc21	76%
C=CC[N+]1(CC)CCN=C1CCCCCCCCCCCCCCCCC (stereo not given)	-59.5% (active)
COc1ccc(-c2nnc(SCC(=O)c3ccc(Cl)cc3)o2)cc1	108%
COc1cc([C@@H]2c3cc4c(cc3[C@H](O)[C@H]3COC(=O)[C@@H]23)OCO4)cc(OC)c1OC	-34.9% (active) and -61% (active)
Cc1ccc(Sc2nnc(/N=C3\C(=O)Nc4ccccc43)s2)cc1	95.9%
CCCCNC(=O)Oc1ccc(/C(=C(\C)c2ccc(OC)cc2)c2ccc(OCCN3CCCCC3)cc2)cc1	34.6%
